From PubChem BioAssay

Tested on: Human papillomavirus type 1a E7 protein (residues 1-88)
Assay: HPV1a E7 small-molecule binders, primary screen, biochemical, small-molecule microarray, residues 1-88, 635 nm (AID 1129)
Details: small-molecule microarray binding, fluorescence 635 nm; higher = more signal

In order of falling composite z-score:
1. COC(=O)C(CC#Cc1ccc2c(c1)[C@]1(C(=O)N2)[C@H](C(=O)N2CCCCCCC2)[C@H]2C(=O)O[C@H](c3ccccc3)[C@H](c3ccccc3)N2[C@@H]1c1ccc(OCCO)cc1)C(=O)OC  1.32
2. COC(=O)[C@@]1(Cc2ccc(OC)cc2)[C@@H]2[C@@H](CC(=O)[C@H]2CC(=O)C(=O)N(C)C)CN1C(=O)c1ccccc1  1.24
3. COC(=O)[C@@]1(Cc2ccc(F)cc2)[C@@H]2C(=CC(=O)[C@H]2CC(=O)C(=O)N2CCCC2)CN1C(=O)c1ccccc1  1.24
4. C=CCNC(=O)[C@H]1[C@@H]2C(=O)O[C@@H](c3ccccc3)[C@@H](c3ccccc3)N2[C@@H](c2ccc(OCCO)cc2)[C@]12C(=O)N(C(=O)OCCOC)c1ccc(C#CCC(C(=O)OC)C(=O)OC)cc12  1.2
5. Cc1ccc(S(=O)(=O)N2[C@@H](c3ccccc3)C(C(=O)O)=C[C@H]2C(C)(C)C)cc1  1.18
6. COc1ccc(C#Cc2ccc3c(c2)[C@]2(C(=O)N3)[C@H](c3ccccc3OCCO)N3[C@H](c4ccccc4)[C@H](c4ccccc4)OC(=O)[C@H]3[C@@H]2C(=O)NC[C@H](O)c2ccccc2)cc1  1.14
7. COc1ccc([Si](C)(C)[C@H]2[C@H](CC(=O)N(CCO)Cc3ccccc3)O[C@@]3(C(=O)N(c4ccccc4)c4ccccc43)[C@@H]2C)cc1  1.11
8. CCCCCN1CC=CC23O[C@@H]4/C=C\CCCOC(=O)C4[C@H]2C(=O)N(CCO)[C@@H]3C1=O (stereo not given in full)  0.87
9. O=C1O[C@H](c2ccccc2)[C@H](c2ccccc2)N2[C@H]1[C@@H](C(=O)O)[C@]1(C(=O)Nc3ccccc31)[C@H]2c1ccc(OCCO)cc1  0.823
10. C=C(C(=O)CC[C@@H](OC(=O)c1ccccc1-c1ccccc1C(=O)O)c1ccc(CO)o1)C(C)C  0.434
11. C=CC[C@H](OC(=O)Nc1ccc(SC)cc1)c1ccc(O)c(F)c1  0.294
12. CC(C)N1C(=O)[C@@]2(Cc3ccccc31)c1ccccc1C(=O)N(Cc1ccccc1C(F)(F)F)[C@H]2c1ccc(CO)cc1  0.174
13. C=CCC(OC(C)=O)[C@@H]1[C@@H](N(Cc2ccc(-c3ccccc3)cc2)C(=O)Cc2ccc(OC)cc2)c2cc(OCCCO)ccc2N1C(=O)Cc1ccc(OC)cc1 (stereo not given in full)  0.0716
14. CN1C(=O)C2C=CC(C(O)c3ccc(I)cc3)N(N(c3ccccc3)c3ccccc3)C2C1=O (stereo not given)  -0.0563
15. Cc1cccc([C@H]2C[C@H]3C(Br)=C[C@@]2(CO)C(=O)[C@]32CO2)c1  -0.15
16. Cc1ccc(S[C@]2(C(=O)NC(C)C)CC(=O)N(Cc3ccccc3)[C@@H]2c2ccc(CO)cc2)cc1  -0.161
17. CN1C2C=C(c3ccc(CO)cc3)C(C3C(=O)N(C(N)=O)C(=O)C32)C1C1CC1 (stereo not given)  -0.241
18. C=C(CCCC)C(=O)CC[C@H](OC(=O)c1ccccc1-c1ccccc1C(=O)O)c1cccc(OCCO)c1  -0.298
19. Cc1ccc(S[C@]2(C(=O)NCCN3CCOCC3)CC(=O)N(C(C)C)[C@@H]2c2ccc(CO)cc2I)cc1  -0.636

Target: Focal adhesion kinase 1 (Homo sapiens) (UniProt Q05397)
Sequence (Q05397 whole entry, looked up): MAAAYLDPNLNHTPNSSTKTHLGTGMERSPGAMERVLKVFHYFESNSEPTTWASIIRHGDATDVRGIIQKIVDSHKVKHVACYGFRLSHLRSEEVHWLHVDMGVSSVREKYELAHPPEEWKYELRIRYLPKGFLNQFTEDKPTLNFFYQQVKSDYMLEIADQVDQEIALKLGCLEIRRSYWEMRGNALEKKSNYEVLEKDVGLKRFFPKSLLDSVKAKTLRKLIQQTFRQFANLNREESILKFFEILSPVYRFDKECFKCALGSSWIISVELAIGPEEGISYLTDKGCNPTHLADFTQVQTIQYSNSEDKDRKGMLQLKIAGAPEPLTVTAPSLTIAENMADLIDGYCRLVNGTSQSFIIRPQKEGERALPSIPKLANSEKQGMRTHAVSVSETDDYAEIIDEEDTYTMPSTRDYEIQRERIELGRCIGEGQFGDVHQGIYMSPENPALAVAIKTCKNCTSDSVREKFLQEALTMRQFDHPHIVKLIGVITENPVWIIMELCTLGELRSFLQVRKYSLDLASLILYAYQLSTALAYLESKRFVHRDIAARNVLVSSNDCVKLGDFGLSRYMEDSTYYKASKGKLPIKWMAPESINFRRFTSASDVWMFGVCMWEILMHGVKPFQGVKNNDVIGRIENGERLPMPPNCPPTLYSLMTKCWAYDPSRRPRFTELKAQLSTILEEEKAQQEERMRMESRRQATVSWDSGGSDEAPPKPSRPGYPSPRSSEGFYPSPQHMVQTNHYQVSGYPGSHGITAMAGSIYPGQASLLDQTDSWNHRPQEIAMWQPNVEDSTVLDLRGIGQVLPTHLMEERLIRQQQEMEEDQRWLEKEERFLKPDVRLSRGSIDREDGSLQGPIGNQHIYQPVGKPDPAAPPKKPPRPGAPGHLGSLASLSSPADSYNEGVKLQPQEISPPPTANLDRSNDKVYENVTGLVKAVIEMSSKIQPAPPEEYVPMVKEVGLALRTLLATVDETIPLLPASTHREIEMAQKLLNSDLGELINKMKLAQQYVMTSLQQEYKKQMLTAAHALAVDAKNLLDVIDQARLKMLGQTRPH
Assay: small-molecule microarray binders of FAK, primary screen, biochemical, 635/667 nm fluorescence, BSA, DTT (AID 1130);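 note: composite of spot emission at 667 nm and signal to noise over triplicate slides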
Details: PTK2 binding, 635 nm fluorescence, higher = more signal

In order of rising composite z-score:
1. C=CC[C@H](OC(=O)Nc1ccc(SC)cc1)c1ccc(O)c(F)c1  -0.502
2. C=C(C(=O)CC[C@@H](OC(=O)c1ccccc1-c1ccccc1C(=O)O)c1ccc(CO)o1)C(C)C  -0.304
3. CN1C2C=C(c3ccc(CO)cc3)C(C3C(=O)N(C(N)=O)C(=O)C32)C1C1CC1 (stereo not given)  -0.215
4. C=C(CCCC)C(=O)CC[C@H](OC(=O)c1ccccc1-c1ccccc1C(=O)O)c1cccc(OCCO)c1  -0.194
5. CN1C(=O)C2C=CC(C(O)c3ccc(I)cc3)N(N(c3ccccc3)c3ccccc3)C2C1=O (stereo not given)  -0.164
6. COC(=O)[C@@]1(Cc2ccc(F)cc2)[C@H]2c3cc(C(=O)N4CCCC4)n(C[C@H](O)CO)c3C[C@H]2CN1C(=O)c1ccccc1  -0.0554
7. O=C1O[C@H](c2ccccc2)[C@H](c2ccccc2)N2[C@H]1[C@@H](C(=O)O)[C@]1(C(=O)Nc3ccccc31)[C@H]2c1ccc(OCCO)cc1  -0.0003
8. COC(=O)C(CC#Cc1ccc2c(c1)[C@]1(C(=O)N2)[C@H](C(=O)NC[C@H](O)c2ccccc2)[C@H]2C(=O)O[C@H](c3ccccc3)[C@H](c3ccccc3)N2[C@@H]1c1ccc(O)cc1)C(=O)OC  0.105
9. CCOC(=O)C[C@H]1[C@H](OC(=O)c2ccc(-c3ccccc3)cc2)[C@@H](NC(=O)C2CCCCC2)c2cc(OCCCO)ccc2N1C(=O)Cc1ccc(OC)cc1  0.106
10. COc1ccc(C(=O)Nc2cccc(CN3C(=O)[C@]4(O[C@H](CC(=O)N(CCO)Cc5ccccc5)[C@@H]([Si](C)(C)c5ccc(OC)cc5)[C@@H]4C)c4ccccc43)c2)cc1  0.116
11. CCOC(=O)C1=CC[C@@H](c2ccccc2)N(S(=O)(=O)c2ccc(C)cc2)[C@@H]1C#N  0.165
12. COC(=O)C1(CC(C)C)C=C2C(=C(C)C(=O)C2C)CN1 (stereo not given)  0.183
13. CC(C)[Si](C#Cc1ccccc1)(O[C@H](c1ccccc1)c1cn(Cc2ccccc2)nn1)C(C)C  0.188
14. COc1ccc([Si](C)(C)[C@H]2[C@H](CC(=O)N(CCO)Cc3ccccc3)O[C@@]3(C(=O)N(c4ccccc4)c4ccccc43)[C@@H]2C)cc1  0.207
15. O=C(NCCN1CCOCC1)[C@@H]1c2ccccc2C(=O)N(CC23CC4CC(CC(C4)C2)C3)[C@H]1c1ccc(CO)cc1  0.211
16. C=CCNC(=O)[C@@H]1[C@H]2C(=O)O[C@H](c3ccccc3)[C@H](c3ccccc3)N2[C@H](c2ccc(O)cc2)[C@@]12C(=O)N(C(=O)OCCOC)c1ccc(C#CCC(C(=O)OC)C(=O)OC)cc12  0.214
17. C=CCN1C(=O)[C@]2(O[C@H](CCO)[C@@H]([Si](C)(C)c3ccc(OC)cc3)[C@@H]2C)c2cc(N3C(=O)c4ccccc4Oc4ccccc43)ccc21  0.215
18. Cc1ccc(S[C@]2(C(=O)NCCN3CCOCC3)CC(=O)N(C(C)C)[C@@H]2c2ccc(CO)cc2I)cc1  0.218
19. C=CCNC(=O)[C@H]1[C@@H]2C(=O)O[C@@H](c3ccccc3)[C@@H](c3ccccc3)N2[C@@H](c2ccc(OCCO)cc2)[C@]12C(=O)N(C(=O)OCCOC)c1ccc(C#CCC(C(=O)OC)C(=O)OC)cc12  0.227
20. Cc1cccc([C@H]2C[C@H]3C(Br)=C[C@@]2(CO)C(=O)[C@]32CO2)c1  0.259
21. Cc1ccc(S[C@]2(C(=O)NC(C)C)CC(=O)N(Cc3ccccc3)[C@@H]2c2ccc(CO)cc2)cc1  0.274
22. C=CCOC(=O)[C@H]1[C@@H]2C(=O)O[C@@H](c3ccccc3)[C@@H](c3ccccc3)N2[C@@H](c2ccc(OCCOC(=O)[C@@H]3C[C@@H]4C(=O)N[C@@H](Cc5ccccc5)C(=O)N4[C@@H]3c3ccc(O)cc3)cc2)[C@]12C(=O)Nc1ccc(I)cc12  0.307
23. COC(=O)[C@@]1(Cc2ccc(F)cc2)[C@@H]2C(=CC(=O)[C@H]2CC(=O)C(=O)N2CCCC2)CN1C(=O)c1ccccc1  0.348
24. C=CCC(OC(C)=O)[C@@H]1[C@@H](N(Cc2cccc3ccccc23)C(=O)c2ccc(C)cc2)c2cc(OCCCO)ccc2N1C(=O)Cc1ccc2ccccc2c1 (stereo not given in full)  0.358
25. CC(C)N1C(=O)[C@@]2(Cc3ccccc31)c1ccccc1C(=O)N(Cc1ccccc1C(F)(F)F)[C@H]2c1ccc(CO)cc1  0.368
26. CC(C)c1ccc(NN2C(C(O)C3CCCCC3)C=CC3C(=O)N(c4ccccc4)C(=O)C32)cc1 (stereo not given)  0.401
27. C=CCOC(=O)[C@H]1[C@@H]2C(=O)O[C@@H](c3ccccc3)[C@@H](c3ccccc3)N2[C@@H](c2ccc(OCCOC(=O)[C@H]3C[C@H]4C(=O)NCC(=O)N4[C@H]3c3ccc(O)cc3)cc2)[C@]12C(=O)Nc1ccccc12  0.402
28. COC(=O)[C@@]1(Cc2ccc(OC)cc2)[C@@H]2[C@@H](CC(=O)[C@H]2CC(=O)C(=O)N(C)C)CN1C(=O)c1ccccc1  0.462
29. C=CCNC(=O)[C@H]1[C@@H]2C(=O)O[C@@H](c3ccccc3)[C@@H](c3ccccc3)N2[C@@H](c2ccc(OCCO)cc2)[C@]12C(=O)N(C(=O)OCCOC)c1ccc(C#CCNC(N)=O)cc12  0.621
30. CN(C)C(=O)[C@]1(CCS(=O)(=O)c2ccccc2)N=C(c2ccc(OCCCO)cc2)O[C@@H]1c1ccccc1CN=[N+]=[N-]  1.08
31. CCCCCN1CC=CC23O[C@@H]4/C=C\CCCOC(=O)C4[C@H]2C(=O)N(CCO)[C@@H]3C1=O (stereo not given in full)  1.15
32. COc1ccc(C#Cc2ccc3c(c2)[C@]2(C(=O)N3)[C@H](c3ccccc3OCCO)N3[C@H](c4ccccc4)[C@H](c4ccccc4)OC(=O)[C@H]3[C@@H]2C(=O)NC[C@H](O)c2ccccc2)cc1  1.31
33. Cc1ccc(S(=O)(=O)N2[C@@H](c3ccccc3)C(C(=O)O)=C[C@H]2C(C)(C)C)cc1  1.31
34. C=CCC(OC(C)=O)[C@@H]1[C@@H](N(Cc2ccc(-c3ccccc3)cc2)C(=O)Cc2ccc(OC)cc2)c2cc(OCCCO)ccc2N1C(=O)Cc1ccc(OC)cc1 (stereo not given in full)  1.78
35. O=C1O[C@@H](c2ccccc2)[C@@H](c2ccccc2)N2[C@@H](c3ccccc3OCCO)[C@]3(C(=O)Nc4ccc(C#CC5(O)CCCCCC5)cc43)[C@@H](C(=O)N3CCCCCCC3)[C@H]12  4.12
36. COC(=O)C(CC#Cc1ccc2c(c1)[C@]1(C(=O)N2)[C@H](C(=O)N2CCCCCCC2)[C@H]2C(=O)O[C@H](c3ccccc3)[C@H](c3ccccc3)N2[C@@H]1c1ccc(OCCO)cc1)C(=O)OC  4.91
